Compound activity deposited in PubChem by National Center for Advancing Translational Sciences (NCATS).
FLuc counter = firefly luciferase modulation, counter-screen for miR-21 project; P08659; purified FLuc, Km substrates, luminescence inhibition; Potency, µM (series often up to 57.5 µM), hits mostly inhibitors; 360,000 compounds, 6.9% hits; AID 588342; note: nearly all actives have a fitted effect of over 55% in size
Target sequence (P08659 whole entry, looked up): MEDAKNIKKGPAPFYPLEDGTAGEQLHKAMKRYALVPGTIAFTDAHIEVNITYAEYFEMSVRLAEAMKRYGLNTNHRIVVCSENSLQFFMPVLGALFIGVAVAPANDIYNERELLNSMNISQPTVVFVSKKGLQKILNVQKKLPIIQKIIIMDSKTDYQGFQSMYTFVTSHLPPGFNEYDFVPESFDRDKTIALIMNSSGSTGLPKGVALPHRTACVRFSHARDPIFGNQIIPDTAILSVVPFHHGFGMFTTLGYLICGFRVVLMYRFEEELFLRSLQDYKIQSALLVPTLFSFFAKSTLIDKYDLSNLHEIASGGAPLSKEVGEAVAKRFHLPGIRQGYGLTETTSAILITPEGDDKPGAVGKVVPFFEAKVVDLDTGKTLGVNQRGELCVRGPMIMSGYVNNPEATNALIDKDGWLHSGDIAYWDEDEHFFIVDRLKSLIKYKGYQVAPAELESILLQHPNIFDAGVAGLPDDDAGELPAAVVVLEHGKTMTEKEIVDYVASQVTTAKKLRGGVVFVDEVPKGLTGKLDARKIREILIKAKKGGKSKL
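Purified P. pyralis luciferase, 10 nM final, with Km-level 10 uM D-luciferin and 10 uM ATP in 50 mM Tris acetate pH 7.5, 10 mM Mg acetate, 0.01% Tween-20, 0.05% BSA; 6-point qHTS titration about 60 µM downward; luminescence read.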
Rab9 promoter act = Rab9 promoter activation | Huh7 Rab9 promoter-luciferase reporter, luminescence, 24 h | Potency, µM (top dose mostly 9.22 µM), hits mostly activators | 320,000 compounds, 2.8% hits; note: nearly all actives have a fitted effect of over 60% in size
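Huh7 cells stably carrying Rab9 promoter–luciferase reporter, plated 1500 cells/well, compound added after 2 h and incubated 24 h at 37 °C; luciferase luminescence then read after 10 min with detection reagent.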
SMN2 splice enh = enhancers of SMN2 splice variant expression; HEK293 SMN2-luciferase splicing reporter, luminescence, 30-36 h; Potency, µM (doses to about 46.1 µM), most hits filed as activators; 210,000 compounds, 2.8% hits; AID 1458; note: nearly all actives have a fitted effect of over 55% in size
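HEK293 cells carry an SMN2 […]–luciferase reporter in which exon 7 inclusion puts luciferase in frame. Cells were plated 10-12 h before compound addition, then incubated 30-36 h at 37C. ONE-Glo luminescence was read; sodium butyrate at 4.5 mM final served as control.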
ELG1 genotoxic = induces genotoxicity in HEK293T cells with luciferase-tagged ELG1; HEK293T ELG1-luciferase reporter, luminescence, 16 h; 330,000 compounds, 1.3% hits; AID 504466; Potency, µM (top dose mostly 46 µM), most hits filed as activators; note: nearly all actives have a fitted effect of over 60% in size
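HEK293T cells expressing luciferase-tagged ELG1 were treated with compound or DMSO for 16 hr at 37°C. Luciferase activity was then read after 30 min with ONE-Glo at room temperature; rising signal flags genetic stress.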
Luc counter = Kinase-Glo luciferase inhibition (counter-screen) | Q27757 | Kinase-Glo luciferase, ATP luminescence, 8 min | Potency, µM (top dose mostly 38.3 µM), most hits filed as inhibitors | 200,000 compounds, 0.28% hits | AID 1379; note: nearly all actives have a fitted effect of over 60% in size
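Substrate mix (final 50 mM imidazole pH 7.2, 50 mM KCl, 7 mM MgCl2, 10 uM ATP, 0.01% Tween 20, 0.05% BSA) plus pin-tool compound, then Kinase-Glo detection mix; 8 min ambient, luminescence read.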
NPC1 promoter act = activates the NPC1 promoter; Huh7 NPC1 promoter luciferase reporter, 24 h; AID 485313; 320,000 compounds, 2.4% hits; Potency, µM (titrated, usually from 9.22 µM), most hits filed as activators; note: nearly all actives have a fitted effect of over 60% in size
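Luminescence from an NPC1 promoter-driven luciferase reporter in stably transfected Huh7 cells was measured after 24 h compound treatment at 37 °C, followed by 10 min ambient incubation with luciferase detection reagent.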
Hits are given with their value; - = inactive; ? = inconclusive; . = not tested or not shown; [ ] = dose if it differs, or a comment. Only some compounds are listed: those with a hit (about 7.5% of all), similar ones and a draw of the others. Calls come from the whole dose curve; as a rule, active = well fitted curve in the direction sought with a large enough effect; inconclusive = small, poorly fitted or top-dose-only effect, or another doubt; inactive = no such curve, though single readings can be large; an effect the other way counts as inactive or inconclusive.

SMILES	FLuc counter	Rab9 promoter act	SMN2 splice enh	ELG1 genotoxic	Luc counter	NPC1 promoter act
Cc1cccc(-n2ncc3c(N(CCO)CCO)ncnc32)c1	15.1µM	3.55µM	14.1µM	?	-	3.16µM
NNc1nc2ccc(F)cc2s1	19µM	-	-	?	-	-
c1ccc(-c2ccc(N3CCCC4(CCNCC4)C3)cc2)cc1	.	.	-	.	-	.
CCC(=O)NCCc1nc2cc(NC(=O)c3ccc(OC)cc3)ccc2n1C	17µM	?	13µM	8.9µM	-	?
Brc1ccc(Nc2c3c(nc4nncn24)CCC3)cc1	-	.	-	.	.	.
COc1ccc(N=NC2=C(O)CC(C)(C)CC2=O)cc1	13µM	-	?	?	-	3.5µM
COc1cccc(-c2ccc3c(N)c(C(=O)NC4CC4)sc3n2)c1	3µM	?	.	?	.	2µM
CCOc1ccc(-c2cc(CCCC(=O)NCc3cccnc3)no2)cc1	10.7µM	?	-	?	-	?
O=C(N/N=C/c1cccc2ccccc12)c1cc2ccccc2o1	?	-	.	-	.	-
COc1ccc(-c2cn(-c3ccccc3)c3[n+]2CCS3)cc1	-	-	-	-	-	-
C=CCc1ccc(OCc2ccc(C(=O)Nc3ccc(NC(C)=O)cc3)o2)c(OC)c1	?	0.4µM	2.8µM	-	.	1.1µM
CC(C)C(=O)Nc1nnc(CCc2ccccc2)s1	-	-	.	-	.	-
COc1ccc(S(=O)(=O)N2Cc3ccccc3CC2C(=O)Nc2cc(Cl)ccc2Cl)cc1 (configuration not stated)	-	.	-	.	.	.
COc1ccc2c(c1)CCc1sc(NC(=O)c3cccc(Br)c3)nc1-2	-	.	.	.	.	.
CCc1cccc2c(C(=O)COC(=O)C3=NNC(=O)CC3)c[nH]c12	-	-	-	-	-	-
O=C(CSc1ccsc1[N+](=O)[O-])NCCc1ccc(Cl)cc1	-	-	-	-	-	-
CC(C)(C)Cc1nc(-c2ccc(Cl)cc2)no1	15µM	-	-	-	-	-
Nc1nnc(SCc2cn3cc(Cl)ccc3n2)s1	?	4µM	?	?	-	?
CCOc1cccc2cc(-c3nc4sc(C(=O)Nc5ccc(C)cc5)c(C)c4c(=O)[nH]3)c(=O)oc12	-	.	.	.	.	.
COc1ccc(/C=N/NC(=O)c2cnccn2)c(OC)c1OC	-	-	.	-	.	-
COc1ccc(C)cc1NC(=O)c1ccc2c(c1)N(Cc1cccc(Cl)c1)C(=O)c1ccccc1S2=O (configuration not stated)	-	.	.	.	.	.
Cc1ccccc1/C(N)=N/OC(=O)/C=C/c1ccccc1	?	?	?	?	-	-
Cc1ccc(/C=C2\Oc3cc(OC(=O)N4CCOCC4)ccc3C2=O)cc1	2.1µM	-	-	-	-	-
CCn1c(C)nc2cc(C(=O)N/N=C/c3ccccc3C)ccc21	11µM	1.1µM	16µM	?	-	1.8µM
COc1ccc(CNC(=O)CSc2ccsc2[N+](=O)[O-])cc1	16.9µM	2.24µM	?	?	-	?
SMILES	FLuc counter	Rab9 promoter act	SMN2 splice enh	ELG1 genotoxic	Luc counter	NPC1 promoter act
O=C(Nc1cccnc1)c1ccc2c(c1)C(=O)N(CC1CCCO1)C2=O (configuration not stated)	-	-	-	-	-	-
CCc1ccccc1N(C)C(=O)Cc1c(C(=O)O)c(C)cn1C	-	.	.	.	.	.
CS(=O)(=O)c1ncc(Cl)c(C(=O)Nc2ccc(N3CCOCC3)cc2)n1	12µM	-	-	?	-	-
Cc1oc(CC(C)C)cc1C(=O)Nc1ccc(C(=O)O)cc1	12µM	-	-	-	-	?
O=C(O)CSc1nc2ccccc2s1	-	-	.	-	.	-
COc1cc2c(cc1NC(=O)C1CCCO1)oc1ccccc12 (configuration not stated)	6.01µM	3.55µM	25.1µM	4.61µM	-	3.98µM
O=C(O)c1cccnc1SCc1cccc(Br)c1	?	-	.	-	.	-
CCOC(=O)c1c(C)c(-c2ccccc2)n(CC(=O)NC2CCCCC2)c1C	-	.	-	.	.	.
COc1ccc2nc(N3C(=O)CNC3=S)sc2c1	2.4µM	1.3µM	.	21µM	.	3.5µM
CC(C)Cc1csc(NC(=O)C(C)C)c1C(=O)O	-	-	.	-	.	-
CCOC(=O)c1c(-c2ccc(Br)cc2)csc1NC(=O)c1ccc(C(C)(C)C)cc1	-	.	-	.	.	.
CCC1=[N+](CC(=O)c2ccc(C)cc2)CCn2c(C)ccc21	-	0.891µM	?	-	-	2.24µM
CC(=O)OCCNC(=O)Cn1cnc2c1c(=O)n(C)c(=O)n2C	-[2.3 µM]	-	-	-	-	-
CC(C)(C)c1ccc(C(=O)N/N=C/c2ccccn2)cc1	9.5µM	-	.	?	.	-
COc1cc2c(cc1NC(=O)c1ccccc1F)CCCC2	11µM	?	22µM	?	-	-
COc1ccc(/C=N\Nc2ncc(F)c(N3CCOCC3)n2)cc1OC	10.7µM	-	.	-	.	-
O=C(Nc1ccccc1)N1CCC2(CC1)CCN(C(=O)c1ccco1)CC2	.	.	-	.	-	.
Cn1c(COc2ccccc2)nnc1SCCC(=O)Nc1ccccc1	-	-	-	-	-	-
Cc1c2cnn(CC(=O)NCCc3ccccc3)c(=O)c2c(C)n1Cc1ccccc1	-	.	-	.	.	.
COc1ccc2nc(SCc3ccccc3C)nc(C)c2c1	?	?	22.4µM	?	-	?
CC(C)S(=O)(=O)c1oc(-c2ccc(F)cc2)nc1S(=O)(=O)c1ccccc1	-	.	-	.	.	.
COc1ccc(C(=O)N/C(N)=N/c2nc3ccccc3o2)cc1	-	-	-	-	-	-
Cc1ccc(-c2nn(C)c(=O)c3ccccc23)cc1S(=O)(=O)N1CCOCC1	-	-	?	?	-	-
CCOC(=O)Cc1nnc(Nc2ccc(C(=O)NC)cc2)c2ccccc12	-	-	.	-	.	-
COc1ccccc1OCCSc1nc2ccccc2c(=O)[nH]1	?	-	?	?	-	-
